Results from the supplement of paper PMC10849652.
About 7,900 targets were measured; listed, in parts, are those with a hit and a random draw of the rest. About 0.6% of all pairs of compound and target were hits.

Assays:
Assay in all cases: log2 fold change, soluble protein after heating vs DMSO (PISA); higher = thermal stabilisation; K562 cells, 10 uM, 30 min; active = over 0.2 and 3.5 SD of the protein, either way, in both replicates (recomputed)
[1] = compound: Cc1ccc(NC(=O)c2ccc(CN3CC[C@H](N(C)C)C3)c(C(F)(F)F)c2)cc1Nc1nccc(-c2cncnc2)n1 [bafetinib]
Procedure, shortened: (§1)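 Quantification of soluble protein used TMTpro 16plex LC-MS/MS, with channel sums equalised. Samples were the supernatant after 21,000xg for 90 min of pooled aliquots from K562 cells (2×10^6 cells/mL) treated with 10 μM compound for 30 min, heated for 3 min over 48°C-58°C, and extracted in PBS with 0.5% NP-40 at 4°C. Values, from duplicates, describe thermal stability against control samples on a log2 fold-change scale.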

[2] = compound: Cc1cccc(CC(=O)N2CCc3c2ccc(-c2cn(C)c4ncnc(N)c24)c3F)n1
Procedure, shortened: as §1

[3] = compound: Cc1cn(-c2cc(NC(=O)c3ccc(C)c(Nc4nccc(-c5cccnc5)n4)c3)cc(C(F)(F)F)c2)cn1 [nilotinib]
Procedure, shortened: as §1

[4] = compound: Cc1nc(Nc2n[nH]c3c2CN(C(=O)N[C@H](CN(C)C)c2ccccc2)C3(C)C)c2sccc2n1
Procedure, shortened: as §1

[5] = compound: Cc1nc(Nc2ncc(C(=O)Nc3c(C)cccc3Cl)s2)cc(N2CCN(CCO)CC2)n1 [dasatinib]
Procedure, shortened: as §1

[6] = compound: Cc1ncc(-c2ccnc(Nc3ccc(S(C)(=O)=O)cc3)n2)n1C(C)C
Procedure, shortened: as §1

[7] = compound: Cn1cc(-c2ccc3c(c2)CCN3C(=O)Cc2cccc(C(F)(F)F)c2)c2c(N)ncnc21
Procedure, shortened: as §1

[8] = compound: Cn1cc(-c2ccc3nnc(C(F)(F)c4ccc5ncccc5c4)n3n2)cn1
Procedure, shortened: as §1

[9] = compound: Cn1cncc1[C@@](N)(c1ccc(Cl)cc1)c1ccc2c(c1)c(-c1cccc(Cl)c1)cc(=O)n2C [tipifarnib]
Procedure, shortened: as §1

[10] = compound: FC(F)(F)c1ccc(/C=C/c2nc(COc3ccc(CCCCn4ccnn4)cc3)co2)cc1 [mubritinib]
Procedure, shortened: as §1

[11] = compound: NC(=O)Nc1cc(-c2cccc(F)c2)sc1C(=O)N[C@H]1CCCNC1
Procedure, shortened: as §1

[12] = compound: NC(=O)c1cnc(N[C@@H]2CCCC[C@@H]2N)nc1Nc1cccc(-n2nccn2)c1
Procedure, shortened: as §1

[13] = compound: NC1(c2ccc(-c3nc4ccn5c(=O)[nH]nc5c4cc3-c3ccccc3)cc2)CCC1
Procedure, shortened: as §1

[14] = compound: NCC(=O)Nc1ccc(-n2nc(C(F)(F)F)cc2-c2ccc3c(ccc4ccccc43)c2)cc1
Procedure, shortened: as §1

[15] = compound: Nc1ccccc1NC(=O)c1ccc(CNC(=O)OCc2cccnc2)cc1 [entinostat]
Procedure, shortened: as §1

[16] = compound: O=C(CCCCCCC(=O)Nc1ccccc1)NO [vorinostat]
Procedure, shortened: as §1

[17] = compound: O=C(CCCCCCNC(=O)c1cnc(N(c2ccccc2)c2ccccc2Cl)nc1)NO [citarinostat]
Procedure, shortened: as §1

[18] = compound: O=C(O)c1ccc2c(c1)nc(Nc1cccc(Cl)c1)c1ccncc12 [silmitasertib]
Procedure, shortened: as §1

[19] = compound: O=C1NC(=O)C(c2cnc3ccccn23)=C1c1cn2c3c(cc(F)cc13)CN(C(=O)N1CCCCC1)CC2
Procedure, shortened: as §1

[20] = compound: c1cc(OCCN2CCCCC2)cc(-c2n[nH]c3ccc(-c4nnc[nH]4)cc23)c1
Procedure, shortened: as §1

Measured: log2 fold change

COCH (UniProt O43405)
inactive: [1] 0.076 | [2] -0.17 | [3] 0.2 | [4] -0.288 | [5] 0.179 | [6] -0.262 | [7] -0.069 | [8] -0.005 | [9] 0.07 | [10] -0.062 | [11] 0.024 | [12] -0.014 | [13] 0.035 | [14] 0.13 | [15] 0.123 | [16] -0.122 | [17] -0.084 | [18] 0.072 | [19] 0.055 | [20] -0.149

CHCHD1 (UniProt Q96BP2)
inactive: [1] -0.084 | [2] 0.081 | [3] -0.007 | [4] 0.02 | [5] -0.057 | [6] -0.031 | [7] -0.153 | [8] 0.105 | [9] 0.077 | [10] 0.104 | [11] 0.017 | [12] -0.142 | [13] -0.149 | [14] -0.023 | [15] 0.03 | [16] 0.023 | [17] 0.009 | [18] 0.031 | [19] -0.015 | [20] -0.169

CHEK1 (UniProt O14757)
UniProt O14757, sequence (O14757 whole entry, looked up): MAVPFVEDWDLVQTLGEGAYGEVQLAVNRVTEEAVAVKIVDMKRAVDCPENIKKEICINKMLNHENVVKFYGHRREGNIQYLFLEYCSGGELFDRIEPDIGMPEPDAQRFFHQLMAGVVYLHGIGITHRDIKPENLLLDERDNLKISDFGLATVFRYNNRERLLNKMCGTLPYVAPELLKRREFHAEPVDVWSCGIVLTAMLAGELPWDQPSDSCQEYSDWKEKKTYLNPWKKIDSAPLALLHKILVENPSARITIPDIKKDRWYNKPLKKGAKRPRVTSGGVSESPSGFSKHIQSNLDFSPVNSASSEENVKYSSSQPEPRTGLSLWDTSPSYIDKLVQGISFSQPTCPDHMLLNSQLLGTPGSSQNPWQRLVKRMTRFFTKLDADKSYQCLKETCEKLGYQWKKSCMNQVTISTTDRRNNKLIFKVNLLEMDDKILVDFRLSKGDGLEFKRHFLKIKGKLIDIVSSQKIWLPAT
active: [4] -1.17 | [11] 0.338 | [20] -0.276
inactive: [1] -0.053 | [2] 0.02 | [3] -0.05 | [5] -0.064 | [6] 0.002 | [7] 0.021 | [8] -0.022 | [9] 0.005 | [10] 0.048 | [12] -0.225 | [13] -0.209 | [14] -0.032 | [15] 0.02 | [16] 0.037 | [17] 0.094 | [18] -0.011 | [19] -0.064

CAD (UniProt P27708)
UniProt P27708, sequence (P27708 whole entry, looked up): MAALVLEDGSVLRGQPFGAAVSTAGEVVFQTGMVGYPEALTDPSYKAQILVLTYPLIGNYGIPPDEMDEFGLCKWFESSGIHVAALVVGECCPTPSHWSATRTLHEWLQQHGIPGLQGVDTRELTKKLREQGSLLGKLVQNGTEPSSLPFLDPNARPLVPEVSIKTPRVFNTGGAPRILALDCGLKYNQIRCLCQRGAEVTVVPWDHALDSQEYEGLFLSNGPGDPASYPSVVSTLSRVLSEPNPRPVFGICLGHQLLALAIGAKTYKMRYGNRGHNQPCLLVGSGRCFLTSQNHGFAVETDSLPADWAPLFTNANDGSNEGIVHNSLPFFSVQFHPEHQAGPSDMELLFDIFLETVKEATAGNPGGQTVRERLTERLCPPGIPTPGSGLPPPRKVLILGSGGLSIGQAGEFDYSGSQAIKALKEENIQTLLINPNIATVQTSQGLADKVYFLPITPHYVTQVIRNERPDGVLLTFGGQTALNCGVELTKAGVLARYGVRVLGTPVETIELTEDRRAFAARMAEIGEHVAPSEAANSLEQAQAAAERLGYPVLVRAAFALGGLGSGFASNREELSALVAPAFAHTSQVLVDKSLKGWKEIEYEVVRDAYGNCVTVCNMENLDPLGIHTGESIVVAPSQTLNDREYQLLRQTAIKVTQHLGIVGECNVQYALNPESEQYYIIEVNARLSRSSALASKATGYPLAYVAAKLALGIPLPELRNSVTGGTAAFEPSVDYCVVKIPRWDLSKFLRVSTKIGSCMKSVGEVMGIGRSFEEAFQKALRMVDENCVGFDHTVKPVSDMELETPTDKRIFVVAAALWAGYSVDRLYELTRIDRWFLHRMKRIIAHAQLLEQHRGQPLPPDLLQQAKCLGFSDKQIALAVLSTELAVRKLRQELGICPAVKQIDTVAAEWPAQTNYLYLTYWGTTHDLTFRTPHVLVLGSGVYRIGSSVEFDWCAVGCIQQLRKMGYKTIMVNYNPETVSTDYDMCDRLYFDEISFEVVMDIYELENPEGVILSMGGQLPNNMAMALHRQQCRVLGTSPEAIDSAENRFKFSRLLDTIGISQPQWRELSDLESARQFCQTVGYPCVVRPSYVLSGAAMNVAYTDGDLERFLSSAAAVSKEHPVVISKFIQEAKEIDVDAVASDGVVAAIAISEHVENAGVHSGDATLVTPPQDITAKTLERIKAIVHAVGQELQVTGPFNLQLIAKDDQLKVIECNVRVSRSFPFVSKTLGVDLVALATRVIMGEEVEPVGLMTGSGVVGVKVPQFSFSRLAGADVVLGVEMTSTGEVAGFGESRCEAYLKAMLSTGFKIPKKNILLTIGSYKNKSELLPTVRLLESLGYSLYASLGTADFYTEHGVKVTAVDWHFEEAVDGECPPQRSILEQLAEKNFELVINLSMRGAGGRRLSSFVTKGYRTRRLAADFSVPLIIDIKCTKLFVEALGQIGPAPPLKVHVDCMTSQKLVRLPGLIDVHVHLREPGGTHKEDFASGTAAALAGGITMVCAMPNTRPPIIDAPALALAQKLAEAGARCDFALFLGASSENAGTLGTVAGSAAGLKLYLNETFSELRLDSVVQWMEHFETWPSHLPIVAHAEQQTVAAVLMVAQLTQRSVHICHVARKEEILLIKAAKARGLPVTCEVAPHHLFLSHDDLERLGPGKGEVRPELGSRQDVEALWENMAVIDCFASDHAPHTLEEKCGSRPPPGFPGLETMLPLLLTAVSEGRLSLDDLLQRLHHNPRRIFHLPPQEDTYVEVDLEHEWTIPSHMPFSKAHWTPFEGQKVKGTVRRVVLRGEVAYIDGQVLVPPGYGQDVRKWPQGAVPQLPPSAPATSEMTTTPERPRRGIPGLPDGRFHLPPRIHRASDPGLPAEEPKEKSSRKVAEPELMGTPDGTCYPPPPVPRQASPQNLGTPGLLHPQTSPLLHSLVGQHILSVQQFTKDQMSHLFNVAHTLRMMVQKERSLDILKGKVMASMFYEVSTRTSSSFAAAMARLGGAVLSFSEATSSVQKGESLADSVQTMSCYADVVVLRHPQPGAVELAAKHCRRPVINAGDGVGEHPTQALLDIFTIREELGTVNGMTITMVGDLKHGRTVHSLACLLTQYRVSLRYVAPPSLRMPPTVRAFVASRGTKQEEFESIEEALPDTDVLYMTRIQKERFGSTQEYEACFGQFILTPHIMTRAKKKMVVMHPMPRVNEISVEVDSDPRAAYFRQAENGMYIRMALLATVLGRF
inactive: [1] 0.011 | [2] 0.06 | [3] -0.095 | [4] -0.008 | [6] 0.081 | [7] -0.012 | [8] -0.097 | [9] -0.032 | [10] -0.006 | [11] 0.033 | [12] -0.014 | [13] -0.145 | [14] 0.008 | [15] -0.026 | [16] 0.088 | [17] 0.014 | [18] 0.003 | [19] 0.108 | [20] -0.141
active: [5] -0.386

CHP1 (UniProt Q99653)
UniProt Q99653, sequence (Q99653 whole entry, looked up): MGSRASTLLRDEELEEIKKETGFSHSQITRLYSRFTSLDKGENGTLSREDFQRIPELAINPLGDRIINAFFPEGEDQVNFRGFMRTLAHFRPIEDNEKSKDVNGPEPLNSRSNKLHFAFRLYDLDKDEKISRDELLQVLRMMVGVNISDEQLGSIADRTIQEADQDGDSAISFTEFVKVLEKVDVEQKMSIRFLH
inactive: [1] 0 | [2] -0.087 | [3] 0.014 | [4] 0.019 | [5] 0.042 | [6] 0.004 | [7] 0.043 | [8] -0.116 | [9] 0.072 | [10] 0.037 | [11] -0.1 | [12] 0.014 | [13] -0.104 | [14] 0.19 | [15] -0.012 | [16] -0.066 | [17] 0.001 | [18] 0.061 | [19] -0.054 | [20] 0.011

CASP3 (UniProt P42574)
inactive: [1] -0.031 | [2] -0.042 | [3] 0.013 | [4] -0.012 | [5] 0.002 | [6] -0.007 | [7] 0.008 | [8] -0.022 | [9] -0.055 | [10] 0.007 | [11] 0.051 | [12] 0.053 | [13] 0.075 | [14] 0.043 | [15] -0.029 | [16] 0 | [17] -0.043 | [18] -0.057 | [19] 0.018 | [20] -0.051

CSK (UniProt P41240)
active: [11] 0.318
inactive: [1] 0.088 | [2] 0.019 | [3] 0.126 | [4] -0.001 | [5] 0.137 | [6] 0.017 | [7] 0.019 | [8] -0.031 | [9] -0.129 | [10] 0.107 | [12] -0.084 | [13] -0.156 | [14] -0.083 | [15] 0.006 | [16] 0.023 | [17] 0.03 | [18] 0.046 | [19] -0.048 | [20] -0.014

CES2 isoform 4 (UniProt O00748)
UniProt O00748, sequence (O00748 whole entry, looked up): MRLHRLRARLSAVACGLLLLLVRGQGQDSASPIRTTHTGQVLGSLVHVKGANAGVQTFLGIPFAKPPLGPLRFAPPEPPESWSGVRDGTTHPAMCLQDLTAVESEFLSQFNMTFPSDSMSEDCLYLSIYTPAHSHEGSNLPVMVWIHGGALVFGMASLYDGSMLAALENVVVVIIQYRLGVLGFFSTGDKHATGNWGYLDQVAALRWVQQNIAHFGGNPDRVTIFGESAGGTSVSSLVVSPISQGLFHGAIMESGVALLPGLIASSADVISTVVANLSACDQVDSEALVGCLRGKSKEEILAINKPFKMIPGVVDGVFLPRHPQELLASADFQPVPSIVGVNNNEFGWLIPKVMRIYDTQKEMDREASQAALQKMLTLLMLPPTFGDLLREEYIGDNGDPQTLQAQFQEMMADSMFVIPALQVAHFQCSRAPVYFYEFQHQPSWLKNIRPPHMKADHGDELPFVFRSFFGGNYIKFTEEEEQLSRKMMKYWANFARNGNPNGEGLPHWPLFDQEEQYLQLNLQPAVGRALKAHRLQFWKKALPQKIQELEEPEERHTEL
active: [7] 0.489
inactive: [1] -0.006 | [2] -0.104 | [3] 0.274 | [4] -0.045 | [5] 0.119 | [6] -0.036 | [8] 0.166 | [9] 0.28 | [10] 0.111 | [11] 0.116 | [12] 0.017 | [13] -0.051 | [14] 0.095 | [15] -0.083 | [16] -0.017 | [17] -0.083 | [18] 0.076 | [19] 0.027 | [20] -0.016

CETN2 (UniProt P41208)
UniProt P41208, sequence (P41208 whole entry, looked up): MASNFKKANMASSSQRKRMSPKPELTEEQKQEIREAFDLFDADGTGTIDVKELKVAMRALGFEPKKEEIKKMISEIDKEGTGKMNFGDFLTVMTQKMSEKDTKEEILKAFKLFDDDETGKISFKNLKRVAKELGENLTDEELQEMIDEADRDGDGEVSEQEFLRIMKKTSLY
inactive: [1] -0.029 | [2] -0.131 | [3] 0.071 | [4] -0.055 | [5] 0.081 | [6] -0.001 | [7] -0.013 | [8] 0.03 | [9] 0.216 | [10] 0.036 | [11] -0.051 | [12] 0.024 | [13] 0.102 | [14] 0.076 | [15] -0.033 | [16] -0.122 | [17] -0.1 | [18] -0.028 | [19] -0.027 | [20] -0.091

COPS4 (UniProt Q9BT78)
UniProt Q9BT78, sequence (Q9BT78 whole entry, looked up): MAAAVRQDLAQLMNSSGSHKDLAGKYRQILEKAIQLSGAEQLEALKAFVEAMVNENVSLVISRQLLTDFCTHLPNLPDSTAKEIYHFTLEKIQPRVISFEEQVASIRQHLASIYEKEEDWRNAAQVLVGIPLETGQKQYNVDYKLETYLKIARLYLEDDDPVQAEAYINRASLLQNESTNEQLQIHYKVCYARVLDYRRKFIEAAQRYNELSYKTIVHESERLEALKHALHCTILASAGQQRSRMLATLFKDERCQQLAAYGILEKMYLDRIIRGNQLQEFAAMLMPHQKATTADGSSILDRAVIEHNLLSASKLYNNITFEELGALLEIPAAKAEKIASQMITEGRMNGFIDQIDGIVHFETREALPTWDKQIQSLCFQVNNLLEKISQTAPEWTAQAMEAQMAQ
inactive: [1] 0.003 | [2] 0 | [3] 0 | [4] -0.01 | [5] -0.023 | [6] 0.007 | [7] 0.031 | [8] 0.003 | [9] -0.012 | [10] 0.031 | [11] 0.015 | [12] 0.009 | [13] -0.032 | [14] 0.036 | [15] 0.01 | [16] 0.027 | [17] 0.031 | [18] -0.035 | [19] -0.01 | [20] 0.027

CSNK2B (UniProt P67870)
UniProt P67870, sequence (P67870 whole entry, looked up): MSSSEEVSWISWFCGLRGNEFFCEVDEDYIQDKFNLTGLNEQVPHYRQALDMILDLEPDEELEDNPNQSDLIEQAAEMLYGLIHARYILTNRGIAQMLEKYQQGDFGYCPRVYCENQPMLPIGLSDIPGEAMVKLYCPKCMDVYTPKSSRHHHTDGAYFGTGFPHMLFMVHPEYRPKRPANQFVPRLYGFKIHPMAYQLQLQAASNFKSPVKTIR
inactive: [1] 0.036 | [2] 0.014 | [3] 0.052 | [4] 0.018 | [5] 0.015 | [6] -0.05 | [7] 0.038 | [8] -0.01 | [9] -0.042 | [10] -0.017 | [11] -0.017 | [12] 0 | [13] 0.006 | [14] 0.084 | [15] -0.008 | [16] 0.021 | [17] 0.036 | [19] -0.011 | [20] -0.02
active: [18] 0.377

COX6B1 (UniProt P14854)
UniProt P14854, sequence (P14854 whole entry, looked up): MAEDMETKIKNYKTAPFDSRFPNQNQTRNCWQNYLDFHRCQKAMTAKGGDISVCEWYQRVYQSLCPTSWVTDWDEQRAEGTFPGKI
active: [8] 0.377
inactive: [1] -0.081 | [2] -0.023 | [3] -0.02 | [4] -0.01 | [5] 0.019 | [6] -0.027 | [7] 0.228 | [9] -0.044 | [10] 0.054 | [11] -0.039 | [12] -0.019 | [13] -0.146 | [14] 0.007 | [15] 0.085 | [16] -0.06 | [17] -0.007 | [18] -0.009 | [19] -0.126 | [20] -0.017

CPT1A (UniProt P50416)
inactive: [1] 0.171 | [2] 0.006 | [3] 0.058 | [4] 0.021 | [5] -0.042 | [6] -0.107 | [7] -0.024 | [8] -0.036 | [9] 0.187 | [10] -0.05 | [11] -0.068 | [12] -0.012 | [13] 0.117 | [14] -0.001 | [15] -0.005 | [16] -0.017 | [17] 0.053 | [18] 0.037 | [19] -0.014 | [20] 0.071

CHMP4B (UniProt Q9H444)
UniProt Q9H444, sequence (Q9H444 whole entry, looked up): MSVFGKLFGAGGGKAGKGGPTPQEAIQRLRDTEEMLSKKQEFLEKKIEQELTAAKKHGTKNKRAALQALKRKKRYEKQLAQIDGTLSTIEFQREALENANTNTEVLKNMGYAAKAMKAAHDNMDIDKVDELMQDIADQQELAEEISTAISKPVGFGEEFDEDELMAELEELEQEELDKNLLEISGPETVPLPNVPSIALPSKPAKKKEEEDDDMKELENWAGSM
active: [11] 0.255
inactive: [1] -0.078 | [2] 0.061 | [3] -0.027 | [4] 0.007 | [5] 0.017 | [6] -0.023 | [7] 0.012 | [8] -0.013 | [9] 0.053 | [10] 0.051 | [12] -0.011 | [13] -0.065 | [14] -0.001 | [15] 0.108 | [16] 0.024 | [17] -0.044 | [18] -0.016 | [19] 0.014 | [20] 0.022

CTBS (UniProt Q01459)
inactive: [2] -0.069 | [3] 0.016 | [4] -0.007 | [5] -0.006 | [6] -0.077 | [7] -0.093 | [8] 0.162 | [9] 0.091 | [10] 0.025 | [11] 0.088 | [12] -0.046 | [13] -0.268 | [14] -0.002 | [15] 0.058 | [16] -0.017 | [17] -0.026 | [18] -0.003 | [19] 0.051 | [20] -0.023
active: [1] -0.483

CBR1 (UniProt P16152)
UniProt P16152, sequence (P16152 whole entry, looked up): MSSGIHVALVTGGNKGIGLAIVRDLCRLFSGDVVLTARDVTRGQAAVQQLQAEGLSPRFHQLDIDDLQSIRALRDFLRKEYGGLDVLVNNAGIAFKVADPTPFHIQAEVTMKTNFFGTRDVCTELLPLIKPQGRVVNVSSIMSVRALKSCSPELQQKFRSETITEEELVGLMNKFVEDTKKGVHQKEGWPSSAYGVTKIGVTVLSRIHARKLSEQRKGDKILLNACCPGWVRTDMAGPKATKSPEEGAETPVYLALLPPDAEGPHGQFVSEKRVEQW
active: [20] 0.235
inactive: [1] 0 | [2] 0.011 | [3] -0.012 | [4] 0.003 | [5] -0.02 | [6] 0.022 | [7] 0.081 | [8] -0.031 | [9] -0.044 | [10] -0.01 | [11] -0.002 | [12] 0.025 | [13] -0.029 | [14] 0.037 | [15] -0.008 | [16] -0.041 | [17] 0.033 | [18] -0.011 | [19] -0.039
